# Data taken from PubChem BioAssay AID1508622 (National Center for Advancing Translational Sciences (NCATS), 2021).
# Values without a mark were called inactive. Calls come from the whole dose curve; as a rule, active = well fitted activation curve with a large enough effect; inconclusive = small, poorly fitted or top-dose-only effect; inactive = no such curve, though single readings can be large or run the other way.
# Assay: Confirmatory qHTS for Identification of Small Molecule Activators of Huntingtin-Antisense Promoter Activity
# Details: HEK293 HTT-AS promoter firefly luciferase reporter, 24 h; series mostly up to 57.5 µM; activity change, positive = activation: at the top concentration
# Outline: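 Plated reporter HEK293 cells (24 h) received library compounds at up to 57.5 uM final or 50 uM PTC124, incubated 24 h at 37C; firefly luciferase luminescence was then recorded with Dual-Glo reagent.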
row,SMILES,"activity change, positive = activation"
1,COc1ccc(-c2cccc(NS(=O)(=O)c3cc(C)c(OC)c(C)c3C)c2)nn1,-87.8%
2,Cc1ccc(N(C)C(=O)Cn2cnc3onc(-c4ccc(F)cc4)c3c2=O)cc1C,-14.8%
3,COc1cc(NC(=O)CSc2nc3nc(C)c(Cc4ccc(C)cc4)c(C)n3n2)cc(OC)c1,-23%
4,COc1cccc(CNC(=O)Cn2c(=O)oc3cc(S(=O)(=O)N4CCC(C)CC4)ccc32)c1,-21.7%
5,COc1ccc(-c2noc(CSc3nnc(-c4ccccc4)n3-c3ccc(F)cc3)n2)c(OC)c1,-30.8%
6,CCC(C(=O)NCc1ccc(OC)c(OC)c1)n1nc(C)c2c(C)n(-c3ccc(C)cc3)nc2c1=O (stereo not drawn),-57.8%
7,COc1ccccc1NC(=O)CSc1nnc2c(n1)[nH]c1ccccc12,-24.4%
8,CCc1cccc(NC(=O)CSc2nc3ccsc3c(=O)n2CC)c1,-47.7%
9,Cc1ccc(CCNC(=O)C2CCN(c3nnc(-n4cccc4CNc4ccc(C)cc4)s3)CC2)cc1,-36.5%
10,COc1cc(OC)c(OC)cc1CN1CCc2nc(N3CCN(c4ncccn4)CC3)ncc2C1,-35.1%
11,COc1cc(OC)c(N(C)C(=O)c2cn(C3CCCC3)c(=O)c3c2c2ccccc2n3C)cc1Cl,-45%
12,COc1ccc(OC(C)C(=O)NCc2nc(-c3ccc(Cl)cc3)no2)cc1 (stereo not drawn),-73.4%
13,Cc1nc2sccn2c(=O)c1S(=O)(=O)Nc1ccc(N2CCOCC2)c(Cl)c1,-36.8%
14,CC1=C(C(=O)OCc2ccc(C)cc2)C(c2ccccc2Cl)CC(=O)N1 (stereo not drawn),-40%
15,COc1ccc(-n2nc3c(N4CCCC(C(=O)NCCc5ccc(C)cc5)C4)nnc(C)c3c2C)cc1 (stereo not drawn),-45.7%
16,Cc1oc(-c2ccc(C(=O)NCc3ccccc3Cl)cc2)nc1CN1CCc2ccccc21,-78.9%
17,CCc1nnc2n1N(C(C)=O)C(c1ccc(C(C)(C)C)cc1)=C(C(C)=O)S2,-94.1%
18,CCOc1ccc(S(=O)(=O)NCCc2csc(-c3ccc(Cl)cc3)n2)cc1,-92.4%
19,COc1ccc(C2=C(C)C(=O)N(Cc3ccc(C(=O)Nc4cccc(F)c4)cc3)S2(=O)=O)cc1,-41.6%

row,SMILES,"activity change, positive = activation"
1,Cc1ccc(C2=CC(c3ccc(Cl)cc3)n3nc(-c4ccc(C)cc4)nc3N2)cc1 (stereo not drawn),-3.5%
2,CCOc1ccccc1CNC(=O)c1ccc2nc(Cc3ccc(OC)cc3)oc2c1,-20.2%
3,CCN(CCCNC(=O)CSc1cc(=O)n(CC)c2ccccc12)c1cccc(C)c1,-23.4%
4,CCOc1ccc(-n2c(/C=C/c3cccc(F)c3)nc3cc(OC)c(OC)cc3c2=O)cc1,-47.7%
5,Cc1ccc(CN(C(=O)COc2cccc(Cl)c2)c2ccccn2)o1,-10.8%
6,O=C(NCC(c1ccc2c(c1)OCO2)N1CCN(c2ccc(F)cc2)CC1)c1cccc([N+](=O)[O-])c1 (stereo not drawn),-46.7%
7,Cc1cccc(-c2nc3scc(CCNS(=O)(=O)c4ccc(Oc5ccccc5)cc4)n3n2)c1,-93.6%
8,CCc1ccc(NC(=O)c2ccc(F)c(S(=O)(=O)N3CCN(c4cc(C)ccc4C)CC3)c2)cc1,-15.1%
9,Cc1ccccc1CNC(=O)c1ccc(-c2nc(CS(=O)(=O)c3ccccc3)c(C)o2)cc1,-41.5%
10,CC(C)c1nc2ccc(C(=O)NCCCN3CCN(c4cccc(Cl)c4)CC3)cc2o1,-39%
11,COc1ccc(-c2onc(C)c2C)cc1S(=O)(=O)N1CCc2ccccc21,-80.5%
12,O=C(c1cccs1)N(Cc1cccnc1)c1nc2ccc(F)cc2s1,-81.4%
13,Cc1ccc(S(=O)(=O)NCCc2csc(-c3cccc(F)c3)n2)cc1,-94.3%
14,CCOc1cccc(NC(=O)c2ccc(F)c(S(=O)(=O)N(CC)c3cccc(C)c3)c2)c1,-18.6%
15,COc1ccc2oc(=O)c(C(=O)NCCc3c(C)[nH]c4ccc(C)cc34)cc2c1,-17.8%
16,Cc1ccc(NS(=O)(=O)c2ccc(-c3cnc(C4CC4)o3)cc2)cc1N(C)C,-91.1%
17,Cc1ccc(Cl)cc1-n1ncc2c(Nc3cccc(C)c3C)ncnc21,-20.5%
18,Cc1cc(C)c(Cn2c3ccccc3c3cnn(CC(=O)N4CCCCC4)c(=O)c32)c(C)c1,-20.4%
19,CC(=O)Nc1cccc(NC(=O)Cc2csc(COc3cccc(C)c3)n2)c1,-50.9%
